Source: ChEMBL document CHEMBL4513216, “Probing the Open Global Health Chemical Diversity Library for Multistage-Active Starting Points for Next-Generation Antimalarials” (ACS Infect Dis, 2020)
About 2,100 (3.2%) of roughly 65,000 compounds showed an effect of 50% or more. The median lay at about -52%. This is one part of a sample in which strong results are shown more often than they occur.

Each compound was assayed on Plasmodium falciparum (assay: Screen against P. falciparum Asexual Blood Stage (ABS), at 5uM). Conditions: tested at 5 uM.
Format: functional, Dd2
With `CC(=O)N1CCc2[nH]nc(C(=O)N3CCOCC3)c2C1` the INHIBITION was -75.4%.
`CN(C)C(=O)CN1C(=O)C[C@@H]2[C@@H]1CCN2Cc1cccc(C#N)c1` showed an INHIBITION of -63%.
`Cc1cnc(C(=O)N(CCN(C)C)Cc2ccc(Cl)cc2)cn1` gave an INHIBITION of -35.7%.
In the case of `COC(=O)c1ccccc1C(=O)N(CCN(C)C)Cc1sccc1C`, the INHIBITION is reported as 18.3%.
With `O=C(O)c1cc(-c2ccoc2)cc(S(=O)(=O)NC2CC2)c1` the INHIBITION was -132%.
`CN(C)CC(=O)N1C[C@@H]2CC[C@H](Oc3ccccc3)[C@@H]2C1` showed an INHIBITION of 61.8%.
In the case of `Cc1n[nH]cc1CNCC1(c2cccc(F)c2)CCOCC1`, the INHIBITION is reported as 26.9%.
Compound `NC1CCCc2c1cnn2-c1cc(F)cc(F)c1` (stereo not drawn) has an INHIBITION of 53.6%.
Compound `CCN(C)CC(=O)N1CCc2nc(NC)nc(C(=O)N3CCCC3)c2C1` has an INHIBITION of -14.4%.
In the case of `COc1cccc(C(=O)N2CC[C@@H]3[C@H](CC2)N(C)CCS3(=O)=O)c1`, the INHIBITION is reported as -72.7%.
Work on `Cc1ccc(S(=O)(=O)NCC2(O)CCOc3ccccc32)s1` (stereo not drawn) yielded an INHIBITION of -36.2%.
Compound `O=S(=O)(c1ccc(-c2cnco2)cc1)N1CCCC2(CCNCC2)CC1` has an INHIBITION of 8.22%.
In the case of `COc1ccc(C2=Nn3c(CN)nnc3-c3ccccc3C2)cc1`, the INHIBITION is reported as 64.8%.
`CCN1CCN(C2CCN(Cc3nnc(C(C)(C)C)o3)CC2)C1=O` showed an INHIBITION of -29.7%.
Compound `CC1=C[C@@H](CN2CCCC2)[C@H](C(C)C)C[C@H]1Cc1nnc(C)o1` has an INHIBITION of 0.0851%.
`O=c1[nH]c(N2CC(O)C2)nc2c1cnn2-c1ccccc1` was tested, and the INHIBITION was -202%.
`COc1ccc(C2=Nn3c(CCCN)nnc3-c3ccccc3C2)cc1` showed an INHIBITION of -100%.
`Cn1ncc2c(NCCn3cccc3)nc(C3CCCC3)nc21` showed an INHIBITION of 9.86%.
Compound `CCc1noc(C2CCCCN2C(=O)c2ccccc2)n1` (stereo not drawn) has an INHIBITION of -89.7%.
`Cc1cnc(NC(C)Cc2cccnc2)nc1N(C)C` (stereo not drawn) showed an INHIBITION of 5.71%.
Work on `Cc1nc(CN2CCCC(CCc3ccc(F)cc3F)C2)c[nH]1` (stereo not drawn) yielded an INHIBITION of 57.6%.
Work on `CC(=O)c1cc(CN2C[C@@H]3CC[C@H]2CN(S(=O)(=O)N(C)C)C3)cs1` yielded an INHIBITION of -60.2%.
`Cc1ccc(F)c(S(=O)(=O)N2CCCC2c2ccncc2)c1` (stereo not drawn) gave an INHIBITION of -73.9%.
Compound `COc1ccc(-n2cccn2)cc1S(=O)(=O)N1C[C@H](C2CC2)[C@@H](N)C1` has an INHIBITION of 58.9%.
`O=C(c1ccc2[nH]ccc2c1)N1Cc2nc(CN3CCCCC3)oc2C1` gave an INHIBITION of -72.8%.
In the case of `CN(C)[C@@H]1C[C@@H](CO)N(C(=O)Nc2cccc(F)c2F)C1`, the INHIBITION is reported as -46.8%.
`O=S(=O)(NCC1CCOC1)N1CCc2ccccc2C1` (stereo not drawn) showed an INHIBITION of -80.7%.
`COc1ccccc1CN1CCCC(Cc2nccnc2N)C1` (stereo not drawn) showed an INHIBITION of 62.1%.
`CCN1CCCC(CN(C)c2nccc(-c3ccc(C)nc3C)n2)C1` (stereo not drawn) was tested, and the INHIBITION was 26.3%.
In the case of `CN(C)C1CCN(c2cc(-c3ccccc3)nc3ccnn23)C1` (stereo not drawn), the INHIBITION is reported as 51.3%.
For `O=C(NCCN1CCCC1)C1(c2ccc(Cl)cc2)CCOCC1`, the INHIBITION was 63.7%.
Work on `CC(C)N1CCC(CNC(=O)CCc2cc(F)ccc2F)C1` (stereo not drawn) yielded an INHIBITION of 7.8%.
For `Cc1cccc(CN2C[C@@H](CN3CCCN(C)CC3)[C@@H](CO)C2)n1`, the INHIBITION was -29.5%.
`O=C(NCCCN1CCOCC1)c1nc(-c2ccc3cc[nH]c3c2)no1` showed an INHIBITION of 20.5%.
Work on `CC(C)C(=O)NCCc1nc(-c2ccncc2)n[nH]1` yielded an INHIBITION of -11.5%.
`CCc1nc2c(c(NC3CCC3)n1)CCN(C(=O)CO)CC2` was tested, and the INHIBITION was -35.7%.
`N#Cc1cc(C#N)c(SCC(=O)NCc2ccc(F)cc2)nc1N` gave an INHIBITION of -74.4%.
`CC(C)c1cc(NC(=O)c2ccc(C(=O)NC(C)(C)C)cc2)[nH]n1` was tested, and the INHIBITION was 64%.
With `CCOCC(O)CN1CCN(C(=O)c2ccc(OC)cc2)CC1` (stereo not drawn) the INHIBITION was -24.3%.
Work on `Cc1nc(CN(C)CC2CCCN2c2cccnn2)oc1C` (stereo not drawn) yielded an INHIBITION of -18.6%.
In the case of `Cc1cnn(CCNCCCOc2ccccc2)c1`, the INHIBITION is reported as -13.6%.
Work on `CC(C)(C)CN1CCCC12Cc1ccccc1CNC2=O` (stereo not drawn) yielded an INHIBITION of 2.53%.
`CCc1ccsc1C(=O)N1CCN(CCN2C(=O)CCC2=O)CC1` was tested, and the INHIBITION was -170%.
`CCOCC1CN(Cc2cccnc2OC)Cc2cnn(C)c21` (stereo not drawn) gave an INHIBITION of -60.6%.
`CC1(C)CC(N(Cc2ccncc2)Cc2cccnc2)CC(C)(C)N1` was tested, and the INHIBITION was 25.7%.
`O=C1CC2(CCN(CCO)CC2)CN1Cc1cc(F)cc(F)c1` gave an INHIBITION of 19.3%.
Work on `CCOc1ccnc(N2CCCN(c3nc(CC)ns3)CC2)n1` yielded an INHIBITION of -63.7%.
`COCCN1CCC(CNC(=O)C2(c3ccccc3)CCC2)C1` (stereo not drawn) gave an INHIBITION of -0.505%.
Work on `O=C1CCCN1CC1CN(CC2CCOCC2)Cc2nccn2C1` (stereo not drawn) yielded an INHIBITION of -87%.
Compound `O=C1N(Cc2cccc(F)c2F)CCCC1(O)CNCc1ccccc1` (stereo not drawn) has an INHIBITION of 61.9%.
`CC(=O)NCC(=O)N1CCC(C2CCN(Cc3ccc(Cl)cc3)C2)CC1` (stereo not drawn) showed an INHIBITION of 5.47%.
`Cc1cc(C(=O)N2CCNC(=O)C2)c(C)n1Cc1ccccn1` gave an INHIBITION of -68.6%.
Compound `Cc1ccc(N2CCO[C@H]3CN(C(=O)c4cccc(C)n4)C[C@H]32)nn1` has an INHIBITION of -46.4%.
In the case of `Cc1nccc(-c2cccc(NCC(=O)N3CCCC(C)C3)c2)n1` (stereo not drawn), the INHIBITION is reported as -103%.
Compound `CN1CCN(c2ccc(Br)cc2NC(=O)c2ccco2)CC1` has an INHIBITION of 53%.
Compound `CC(C)OCc1ncn2c1CN(Cc1ccoc1)CCC2` has an INHIBITION of -4.62%.
`CC(C)c1nc(CN2CCCCC2)cs1` showed an INHIBITION of -114%.
Compound `COC(=O)N1CCCCC1C(=O)N1CCN(c2cccnc2)CC1` (stereo not drawn) has an INHIBITION of -87.5%.
`NCc1ccnc(Oc2ccc(F)cc2)c1` gave an INHIBITION of -151%.
`COc1cc2c(cc1CNCc1cccnc1-n1cccn1)OC(C)C2` (stereo not drawn) gave an INHIBITION of 20.8%.
In the case of `c1cncc(COCC2CC[C@H]3[C@H](CCN3CC3CCOCC3)O2)c1` (stereo partly drawn), the INHIBITION is reported as -5.45%.
Compound `O=C(c1cnc2[nH]c(=O)[nH]c(=O)c2c1)N1CCCC1C1CCCCC1` (stereo not drawn) has an INHIBITION of 0.342%.
`Cc1cc(C2CCCN(C(=O)COc3cccc(F)c3)C2)n[nH]1` (stereo not drawn) was tested, and the INHIBITION was -49.4%.
With `NCC(=O)N1CCCC(c2cncc(Nc3ncccn3)n2)C1` (stereo not drawn) the INHIBITION was -81.1%.
`O=C(c1cc(Cl)c[nH]1)N1CCCC(c2cc(C(F)(F)F)[nH]n2)C1` (stereo not drawn) was tested, and the INHIBITION was 20.5%.
With `Cc1ccc(S(=O)(=O)N2CCC(S(C)(=O)=O)CC2)cc1C` the INHIBITION was -1.8%.
`CN(C)CCNC(=O)c1sccc1N(C)S(=O)(=O)c1ccc(Cl)cc1` showed an INHIBITION of 64.2%.
For `CC(C)N(C)Cc1cnc2n1CCN(Cc1cccc(C#N)c1)C2`, the INHIBITION was 10.6%.
In the case of `CCn1c(=NC(=O)CSCC(=O)Nc2nccs2)sc2ccccc21`, the INHIBITION is reported as 32.3%.
`NC(=O)C1CCN(C(=O)NCc2cccnc2OCC(F)(F)F)C1` (stereo not drawn) was tested, and the INHIBITION was -75.2%.
With `Cc1noc(C)c1CN1CC[C@H](OCC2CC2)[C@@H](Cc2ccccc2)C1` the INHIBITION was 62.1%.
Compound `N#Cc1cccc(C(=O)N2CCN(c3ncccn3)CC2)c1` has an INHIBITION of -150%.
`Cc1cc(N[C@H]2CN(CC(C)(C)N3CCOCC3)C[C@@H]2C2CC2)ncn1` gave an INHIBITION of 48.9%.
`CCOC(=O)N1CCN(c2nc(NCCCO)c3ccccc3n2)CC1` was tested, and the INHIBITION was -50.8%.
For `Cc1cc(C(=O)N[C@H]2CN(CCO)C[C@@H]2C2CC2)sc1C`, the INHIBITION was 60.8%.
`Cc1cccc(CN2CCOCC3(CCN(C4CCOCC4)C3)C2)n1` (stereo not drawn) showed an INHIBITION of 42.5%.
In the case of `CCc1ccc(CN(C)C(=O)c2cnc3c(c2)nc(N)n3CC)nc1`, the INHIBITION is reported as -20.9%.
Work on `CCN1CCC(CNCc2cc(OC)ccc2OC)C1` (stereo not drawn) yielded an INHIBITION of 57.9%.
`Cc1cc(-c2cnc(NC3CCCC3)nc2-c2ccoc2C)on1` was tested, and the INHIBITION was -65.8%.
With `COc1cccc(CNC2CCCOc3cc(C)ccc32)n1` (stereo not drawn) the INHIBITION was 68.4%.
Compound `Cc1noc(C)c1CN1C[C@@H]2CCCO[C@@H]2[C@H](Nc2ccccn2)C1` has an INHIBITION of -37.5%.
For `COc1ccc(CN2CCC(C(N)=O)C2)c(Br)c1OC` (stereo not drawn), the INHIBITION was -93.4%.
`O=C(c1ccccc1)N1C[C@@H]2CCCO[C@@H]2[C@H](N2CCCC2)C1` was tested, and the INHIBITION was -41.1%.
Compound `CN(C)CC(=O)N1CCCCC1c1nc(N)ncc1-c1ccccc1` (stereo not drawn) has an INHIBITION of 50.9%.
Compound `CC(O)CNCc1ccc(OCc2ccc3c(c2)OCCO3)cc1` (stereo not drawn) has an INHIBITION of -169%.
`CN(CC1CC1)c1ccc2ccc(C(=O)NCCc3ccccc3)cn12` was tested, and the INHIBITION was -46.3%.
`Cc1nc2cc(C3CCN(Cc4cccc(F)c4F)C3)nn2c(O)c1C.O=C(O)CC(O)(CC(=O)O)C(=O)O` (stereo not drawn) showed an INHIBITION of 59.6%.
With `O=c1cc(N2CCCC2)cnn1CC(F)F` the INHIBITION was -88.9%.
For `CS(=O)(=O)N1Cc2ccccc2CC2(CCN(Cc3ccccc3)C2)C1` (stereo not drawn), the INHIBITION was 9.04%.
In the case of `Nc1ncc(-c2ccc(C(F)(F)F)cc2)c(C2CCCNC2)n1` (stereo not drawn), the INHIBITION is reported as 70.9%.
Compound `Cc1cccc(NC2CCc3c2[nH]c(=O)n(C2CCCCC2)c3=O)c1C` (stereo not drawn) has an INHIBITION of -28.8%.
With `Cc1cnn(CCNCc2csc(-c3ccco3)n2)c1` the INHIBITION was 54.9%.
`COC(=O)c1c(Cl)c(C)nc2onc(C)c12` was tested, and the INHIBITION was -117%.
Work on `Cc1noc(C)c1CN1Cc2ccnn2CC(C(=O)NCC2CC2)C1` (stereo not drawn) yielded an INHIBITION of -30.3%.
`CCC(C)n1c(SCC(=O)N2CCOCC2)nc2cc(C)[nH]c2c1=O` (stereo not drawn) was tested, and the INHIBITION was -77%.
Compound `CS(=O)(=O)N1CC2(CCN(CC3CCCCC3)C2)Cc2ccccc21` (stereo not drawn) has an INHIBITION of -36.9%.
Work on `O[C@@H]1C[C@H]2CN(CC3CCCCC3)[C@H](Cc3ccccc3)CN2C1` yielded an INHIBITION of 37.6%.
For `Cc1cc(C)c(CN2CCCC23Cc2ccccc2CNC3=O)c(C)c1` (stereo not drawn), the INHIBITION was 8.96%.
`CS(=O)(=O)N1Cc2ccnn2CC(C(=O)NCc2cccnc2)C1` (stereo not drawn) was tested, and the INHIBITION was -95.4%.
For `O=C(NCc1ccccn1)[C@@]12CCO[C@@H]1CCN(Cc1ccccn1)C2`, the INHIBITION was -75.4%.
With `CCc1cnc(CN(C(C)=O)C2CCN(Cc3nccn3C)C2)o1` (stereo not drawn) the INHIBITION was 51.5%.
With `Cc1nc2ccc(C(=O)N3C[C@@H](O)[C@H](N4CCOCC4)C3)cc2[nH]1` the INHIBITION was -0.956%.
`c1cnnc(N2CCCC2CNCCc2cccs2)c1` (stereo not drawn) showed an INHIBITION of 40%.
